From PubChem BioAssay AID1063 (University of Pittsburgh Molecular Library Screening Center, 2008) come the findings set out here.

Structures are written as SMILES. In all, about 200,000 compounds went through this assay and about 18,000 (9%) were called active. The list comes from a sample in which actives are over-represented; it also holds similar structures and randomly drawn compounds. A number with no mark means an inactive call. No stated cut-off is given here; in the data, active means inhibition above about 50%; inactive means the rest.

The test in a line: antileishmanial activity against promastigotes – primary screen (AID 1063).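 Further: promastigotes grown with compound for 44 hours at 28 °C.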 The settings on record: Leishmania major promastigotes, resazurin fluorescence viability; at 10 µM; stronger effect = higher value. On the technique in general: Resazurin is reduced to fluorescent resorufin, in cell work by metabolically active cells.
Usually inhibition stands for the drop in the measured response relative to a control, in per cent. For the compound `NC(=O)C1=C[C@H](c2csc3ccccc23)C[C@H](OCc2ccc(CO)cc2)O1`, the inhibition is 14.5%.

`Cc1ccccc1CC1(CO)CCCN(Cc2ccc3c(c2)OCCO3)C1` (stereo not given): the inhibition is 70.2% (active).

On to `Cc1cc(C)cc(C(=O)N2CCN=C2SCc2ccc([N+](=O)[O-])cc2)c1`, for which the inhibition was 20.5%.

As for `Cc1ccc(C)c(N(CC(=O)NCc2ccco2)C(=O)CCC(=O)Nc2ccccn2)c1`, the inhibition was 53.3% (active).

Turning to `COc1ccc(-c2csc3ncnc(Oc4ccc5c(C)cc(=O)oc5c4)c23)cc1`, the inhibition is 16.6%.

Take `COc1cccc(-n2c(=O)c3c(C)c(C(=O)N(C)C)sc3n(CC(=O)NCCc3ccc(OC)c(OC)c3)c2=O)c1`: the inhibition is 2.17%.

With `COCCn1c(-c2ccc(OC)c(OC)c2)nc2ccccc21`, the inhibition was 11.3%.

Regarding `CC(C)(C)c1ccc(C(=O)NCc2nnc(SCC(=O)N3CCCc4ccccc43)n2-c2ccccc2)cc1`, the inhibition is -4.1%.

As for `COc1ccccc1CNC(=O)C1Cc2ccccc2C(=O)O1` (stereo not given), the inhibition was -1.31%.

As for `CCOP(=O)(OCC)C(Nc1cccc(C)c1)c1ccc(F)cc1` (stereo not given), the inhibition was 61.2% (active).

On to `COc1ccccc1C(c1nnnn1CC1CCCO1)N1CCN(c2ccccc2)CC1` (stereo not given), for which the inhibition is 6.1%.

With `O=C(NNC(=S)Nc1ccc(Br)cc1Cl)c1ccco1`, the inhibition was 0.76%.

`COc1ccc(OCc2n[nH]c(=S)n2N)cc1`: the inhibition was -7.89%.

Regarding `Cc1ccc(NC(=O)Cn2nc(C)c3ccccc3c2=O)c(C)c1`, the inhibition is 34.8%.

With `Cn1c(=O)cc(OCC(=O)N2CCN(c3ccccc3F)CC2)c2ccccc21`, the inhibition is -1.08%.

Regarding `Cc1ccc(-c2noc(CC(c3ccccc3)c3ccccc3)n2)cc1`, the inhibition is 7.54%.

For the compound `COc1ccc(CCN(C)CCN2C(=O)c3ccccc3C2=O)cc1OC`, the inhibition is -2.69%.

For `CCc1nnc(NC(=O)C2CC(=O)N(c3ccc4c(c3)OCCO4)C2)s1` (stereo not given), the inhibition was -9.31%.

In the case of `CCN(CC)c1ccc(C(=O)c2cnc(/N=C/N(C)C)s2)cc1`, the inhibition was 0.96%.

Consider `CC1CC(C)CN(CCC(=O)Nc2ccc3c(c2)CCC3)C1` (stereo not given), for which the inhibition is 65.4% (active).

Consider `O=C(c1cccc(F)c1)N1CCN(c2ccc([N+](=O)[O-])c3cccnc23)CC1`, for which the inhibition was 45.7%.

With `CC(C)(C)n1nnnc1C(c1cccs1)N(Cc1cccnc1)CC1CCCO1` (stereo not given), the inhibition is 18.7%.

As for `CC12CCC(C(=O)N(NC(=O)c3ccccc3O)C1=O)C2(C)C` (stereo not given), the inhibition was 69.9% (active).

Take `COc1ccc(-c2cc(C)nc3nc(N)nn23)cc1`: the inhibition is 0.56%.

As to `Cc1cccc(CCNS(=O)(=O)c2ccc(S(=O)(=O)NC3CCCC3)cc2)c1`, the inhibition was 68.6% (active).

`Cn1c(-c2sc3cc(C(F)(F)F)cnc3c2-c2ccccc2)n[nH]c1=S`: the inhibition was 84.1% (active).

Turning to `Cc1ccc(NC(=O)CN2CCC(C(N)=O)CC2)cc1[N+](=O)[O-]`, the inhibition was -1.6%.

For the compound `COc1ccc(CCNC(=O)COC(=O)Cc2cc(OC)c(OC)c(OC)c2)cc1`, the inhibition is -3.11%.

Consider `NC(=O)Cn1nc([N+](=O)[O-])nc1Oc1ccc(Br)cc1`, for which the inhibition is 33.2%.

For the compound `COc1ccc(S(=O)(=O)N2CCCCC2)cc1Br`, the inhibition is -0.43%.

In the case of `Cn1ccc(=NC=C(C#N)C#N)c2ccccc21`, the inhibition is 7.93%.

In the case of `CC(=O)N1N=C(c2ccccc2)OC1c1cccnc1` (stereo not given), the inhibition was -2.61%.

With `COc1ccc(/C=C2/SC(=O)N(CCCCCC(=O)Nc3ccccc3C(=O)O)C2=S)cc1`, the inhibition is -8.92%.

Regarding `O=C(CCc1nnc(CCCCc2ccccc2)o1)NC(c1cccnc1)C(F)(F)F` (stereo not given), the inhibition was 11.3%.

`O=C(NCCCn1ccnc1)c1cc(-c2ccccc2)on1`: the inhibition was 2.53%.

As for `c1coc(CNc2ncnc3ccccc23)c1`, the inhibition is 32.3%.

Take `Oc1c(CN2CCN(c3ccc(F)cc3)CC2)cc(Cl)c2cccnc12`: the inhibition was 100% (active).

Turning to `CC(C)c1csc(CN2CCC(CO)(Cc3ccccc3)CC2)n1`, the inhibition is 14.2%.

For `COc1ccc(OCc2cn3c(C)cc(C)nc3n2)cc1`, the inhibition is -3.26%.

In the case of `CCOc1ccc(C(=O)NC2CCN(C(=O)Nc3ccccc3OC)CC2)cc1`, the inhibition was -1.82%.

With `Cc1ccc2c(c1)C(O)(CC(=O)c1cccc(-n3cccc3)c1)C(=O)N2` (stereo not given), the inhibition was 0.06%.

Consider `CCCc1nc(SCC(=O)Nc2ccccc2OC)c2c(=O)n(C)c(=O)n(C)c2n1`, for which the inhibition was -9.77%.

As to `O=C(c1ccccc1Oc1ccccc1)N1CCN(c2ccc(F)cc2)CC1`, the inhibition is 10.2%.

With `O=C(O)CCCc1ccccc1`, the inhibition was -5.59%.

As for `CCC(=O)N1c2ccccc2NC2=C(C(=O)CCC2)C1c1ccco1` (stereo not given), the inhibition is 3.39%.

For `CCOC(=O)C1CCN(c2ncnc3c2c(-c2ccccc2)cn3-c2ccc(C)cc2)CC1`, the inhibition is -6.27%.

Take `Cc1cccc(NC(=S)NCCc2ccc(F)cc2)c1C`: the inhibition was 28.5%.

For the compound `COc1ccc(C)cc1S(=O)(=O)N(CC(=O)Nc1cccc([N+](=O)[O-])c1)c1ccc(C)cc1`, the inhibition was 30.9%.

On to `CCC(C)NC(=O)/C=C/c1ccc(S(=O)(=O)NCc2ccco2)cc1` (stereo not given), for which the inhibition is 9.36%.

On to `O=S(=O)(Nc1ncccn1)c1ccc(NS(=O)(=O)c2cccc(Cl)c2Cl)cc1`, for which the inhibition was -9.09%.

Consider `CCOc1cc(NC(=S)NCCCN(C)C)c(OCC)cc1NC(=O)C1CC1`, for which the inhibition was -0.62%.

Turning to `NC(=O)COC(=O)/C=C/c1ccc2ccccc2n1`, the inhibition is 8.85%.

For the compound `Cc1nc2ccccc2n1CC(=O)N/N=C/c1cccnc1`, the inhibition is -4.45%.

In the case of `COc1cc(CNC2CCCC2)c(Br)cc1OCc1ccccc1`, the inhibition was 35.4%.

On to `Cc1cccc2c1N(CCOc1ccccc1)C(=O)C2=O`, for which the inhibition was 4.82%.

As to `O=C(NCCOCc1ccc(Cl)cc1)c1ncn[nH]1`, the inhibition is 24.4%.

Consider `COCc1ccc(C(=O)N2CCc3c([nH]c4ccccc34)C2c2ccccn2)s1` (stereo not given), for which the inhibition was 13.5%.

Turning to `O=C(CSCc1ccc([N+](=O)[O-])cc1)NCCSCc1ccccc1`, the inhibition was 12.9%.

As for `COc1cc(NC(=O)c2cc([N+](=O)[O-])ccc2Br)ccc1NC(=O)c1ccco1`, the inhibition was 99% (active).

`O=C(COC(=O)CCc1ccc(S(=O)(=O)N2CCOCC2)cc1)Nc1cccc(Cl)c1`: the inhibition is -4.95%.
